Positions count from the first letter of the chain named. The full ranking holds about 16,000 sequences; the median of “ka relative to ugcaugu” is about 0.096, and the highest 2% start at about 0.35. For the sample, the highest values were picked, then their nearest neighbours and some sequences at random.
T1: RBFOX1 RRM RbFoxmut (Fox-RRM*) (Homo sapiens, UniProt Q9NWB1 109-208, R118D;E147R;N151S;E152T)
T1 sequence: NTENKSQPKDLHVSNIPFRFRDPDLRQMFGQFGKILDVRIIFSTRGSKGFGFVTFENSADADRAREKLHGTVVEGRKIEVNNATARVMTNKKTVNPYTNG

B1: ACUCCUU (DNA:RNA)
RNA: GGGAGACCGGAAUUCAGAUUGUCCACUCCUUUUAAAUCCCGUCGUAGCCACCA
DNA 1: CAATCTGAATTCCGGTCTCCC
DNA 2: TGGTGGCTACGACGGGATT
B2: UUGUUCC (DNA:RNA)
RNA: GGGAGACCGGAAUUCAGAUUGUCCUUGUUCCUUAAAUCCCGUCGUAGCCACCA
DNA 1: CAATCTGAATTCCGGTCTCCC
DNA 2: TGGTGGCTACGACGGGATT
B3: AAAUGUA (DNA:RNA)
RNA: B1 RNA with C26A, U27A, C28U, C29G, U31A
DNA 1: CAATCTGAATTCCGGTCTCCC
DNA 2: TGGTGGCTACGACGGGATT
B4: CGUAUUA (DNA:RNA)
RNA: B1 RNA with A25C, C26G, C28A, C29U, U31A
DNA 1: CAATCTGAATTCCGGTCTCCC
DNA 2: TGGTGGCTACGACGGGATT
B5: AUGUGAG (DNA:RNA)
RNA: B2 RNA with U25A, U29G, C30A, C31G
DNA 1: CAATCTGAATTCCGGTCTCCC
DNA 2: TGGTGGCTACGACGGGATT
B6: GAUAGGC (DNA:RNA)
RNA: B1 RNA with A25G, C26A, C28A, C29G, U30G, U31C
DNA 1: CAATCTGAATTCCGGTCTCCC
DNA 2: TGGTGGCTACGACGGGATT
B7: AAGUUCU (DNA:RNA)
RNA: B2 RNA with U25A, U26A, C31U
DNA 1: CAATCTGAATTCCGGTCTCCC
DNA 2: TGGTGGCTACGACGGGATT
B8: UGUGAUC (DNA:RNA)
RNA: B1 RNA with A25U, C26G, C28G, C29A, U31C
DNA 1: CAATCTGAATTCCGGTCTCCC
DNA 2: TGGTGGCTACGACGGGATT
B9: UGUGAUG (DNA:RNA)
RNA: B1 RNA with A25U, C26G, C28G, C29A, U31G
DNA 1: CAATCTGAATTCCGGTCTCCC
DNA 2: TGGTGGCTACGACGGGATT
B10: UGUGUGA (DNA:RNA)
RNA: B2 RNA with U26G, G27U, U28G, C30G, C31A
DNA 1: CAATCTGAATTCCGGTCTCCC
DNA 2: TGGTGGCTACGACGGGATT
B11: UGAUCUG (DNA:RNA)
RNA: B1 RNA with A25U, C26G, U27A, C28U, U31G
DNA 1: CAATCTGAATTCCGGTCTCCC
DNA 2: TGGTGGCTACGACGGGATT
B12: CGUGAUC (DNA:RNA)
RNA: B1 RNA with A25C, C26G, C28G, C29A, U31C
DNA 1: CAATCTGAATTCCGGTCTCCC
DNA 2: TGGTGGCTACGACGGGATT
B13: CGUGAUG (DNA:RNA)
RNA: B1 RNA with A25C, C26G, C28G, C29A, U31G
DNA 1: CAATCTGAATTCCGGTCTCCC
DNA 2: TGGTGGCTACGACGGGATT
B14: GCGAGGG (DNA:RNA)
RNA: B1 RNA with A25G, U27G, C28A, C29G, U30G, U31G
DNA 1: CAATCTGAATTCCGGTCTCCC
DNA 2: TGGTGGCTACGACGGGATT
B15: GUCAGAC (DNA:RNA)
RNA: B2 RNA with U25G, G27C, U28A, U29G, C30A
DNA 1: CAATCTGAATTCCGGTCTCCC
DNA 2: TGGTGGCTACGACGGGATT
B16: CAAGAAC (DNA:RNA)
RNA: B2 RNA with U25C, U26A, G27A, U28G, U29A, C30A
DNA 1: CAATCTGAATTCCGGTCTCCC
DNA 2: TGGTGGCTACGACGGGATT
B17: UCGGUAA (DNA:RNA)
RNA: B2 RNA with U26C, U28G, C30A, C31A
DNA 1: CAATCTGAATTCCGGTCTCCC
DNA 2: TGGTGGCTACGACGGGATT
B18: CUCCUAG (DNA:RNA)
RNA: B2 RNA with U25C, G27C, U28C, C30A, C31G
DNA 1: CAATCTGAATTCCGGTCTCCC
DNA 2: TGGTGGCTACGACGGGATT
B19: AUUGUGA (DNA:RNA)
RNA: B1 RNA with C26U, C28G, C29U, U30G, U31A
DNA 1: CAATCTGAATTCCGGTCTCCC
DNA 2: TGGTGGCTACGACGGGATT

What follows are binders tested against T1, RBFOX1 RRM RbFoxmut (Fox-RRM*) (assay: EMSA; HiTS-Eq, 1 nM pool, 10 min; buffer printed only for the single-RNA assays: 10 mM Tris pH 7.5, 150 mM NaCl, 3.4 mM EDTA, 0.001% NP-40, 30 C). Settings: tags: His6 N-terminal (pET28a); label: 5' 32P.
In short: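 Purified RbFox RRM, wild type or mutant, was incubated for 10 min in 50 µL with 1 nM of a 5′-radiolabelled RNA pool carrying 7 randomized nucleotides, whose flanks were annealed to DNA oligonucleotides, over a series of increasing protein concentrations. Unbound RNA was resolved on 8% native PAGE, cut out, reverse-transcribed, barcoded by PCR and sequenced on an Illumina HiSeq 2500. Relative association constants were derived from changes in read counts for each RNA species versus the control reaction and normalised to the cognate motif.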

Binder | binding signal
B1 | 0.0436 KA relative to UGCAUGU
B2 | 0.104 KA relative to UGCAUGU
B3 | 0.166 KA relative to UGCAUGU
B4 | 0.126 KA relative to UGCAUGU
B5 | 0.17 KA relative to UGCAUGU
B6 | 0.0824 KA relative to UGCAUGU
B7 | 0.0763 KA relative to UGCAUGU
B8 | 0.395 KA relative to UGCAUGU
B9 | 1.01 KA relative to UGCAUGU
B10 | 0.209 KA relative to UGCAUGU
B11 | 0.0664 KA relative to UGCAUGU
B12 | 0.118 KA relative to UGCAUGU
B13 | 0.268 KA relative to UGCAUGU
B14 | 0.0739 KA relative to UGCAUGU
B15 | 0.0721 KA relative to UGCAUGU
B16 | 0.106 KA relative to UGCAUGU
B17 | 0.133 KA relative to UGCAUGU
B18 | 0.0819 KA relative to UGCAUGU
B19 | 0.0934 KA relative to UGCAUGU

Source: publication PMC9911399, “Two distinct binding modes provide the RNA-binding protein RbFox with extraordinary sequence specificity”
